Data on 16 molecules can be found in PubChem BioAssay (NCATS).

Where “and” joins values, the source holds several entries; their conditions need not be identical. Identical values can stand only once. Values without a mark were called inactive. Records with an inconclusive call do not appear. Calls of active or inactive are those of the source. Unless noted, the call rests on the fitted dose curve; in most records, active means well fitted curve in the direction sought with a large enough effect; inconclusive means small, poorly fitted or top-dose-only effect, or another doubt; inactive means no such curve, though single readings can be large; an effect the other way counts as inactive or inconclusive.

A short description of experiment [1]: qHTS Assay for Identification of Small Molecule Agonists for Thrombopoietin (TPO) Signaling Pathway (AID 917). Further: on the % scale 0 is the no-effect control and ±100 the full control effect. Put shortly:
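Reporter: GpIIb promoter–luciferase in murine Ba/F3 expressing human TPO receptor. Pre-starved of IL-3 overnight; compounds with 26 pM TPO, 24 hrs, 37 C/5% CO2; luminescence read.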

Experiment [2] in a line: Cell Viability - HepG2 (AID 433; calls by dose curve;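 further: potency means the concentration at half of the fitted maximal effect; cells exposed to compound for 40 hours; potency for ATP loss meaning cytotoxicity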). Particulars: qHTS. Summed up:
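Cytotoxicity read as ATP loss (CellTiter-Glo luminescence) after 40 hr compound exposure of HepG2, 1500 cells/well, 37 °C. AC50 by Hill equation; 0% set by DMSO, 100% inhibition by 100 uM tamoxifen.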
(In qHTS, concentration-response curves come from the screen itself.)

Experiment [3] can be described thus: Cell Viability - MRC5 (AID 434; calls by dose curve;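 further: potency means the concentration at half of the fitted maximal effect; cells exposed to compound for 40 hours at 37 °C; potency reflects cytotoxicity seen as loss of intracellular ATP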). Particulars: MRC5 lung fibroblast viability, qHTS. Summed up: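 MRC5 normal human lung fibroblasts (1500/well) were treated with compounds for 40 hr at 37 °C in complete medium, and viable cells were measured as intracellular ATP by CellTiter-Glo luminescence. AC50 came from Hill fits, normalized to DMSO and 100 uM tamoxifen.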

The nature of experiment [4]: Cell Viability - NIH 3T3 (AID 541).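 Further: cells exposed to compound for 40 hours; plate controls were DMSO alone for no effect and tamoxifen positive control for full effect; nearly all actives have a fitted effect of over 25% in size.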 The note with it: NIH 3T3 cell viability, qHTS; activity change, negative = cytotoxicity: at 92.2 µM (top of the series). Put shortly: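 NIH 3T3 mouse embryo fibroblasts (1000 cells/well) were plated in complete medium and treated with compound for 40 hr at 37 °C. Viability was read as intracellular ATP by CellTiter-Glo luminescence; AC50 values came from Hill-equation fits of concentration-response data.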

Experiment [5] is described as follows: Cell Viability - Renal Proximal Tubule (AID 545).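 Further: cells exposed to compound for 40 hours; 0% = DMSO only and -100% = 100 µM tamoxifen; nearly all actives have a fitted effect of over 40% in size.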 Particulars: renal proximal tubule cells viability; at 91.7 µM (top of the series), primary cells of rat origin unless noted. Put shortly: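 Viability taken as intracellular ATP (CellTiter-Glo luminescence) after 40 hr, 37 °C compound treatment of primary proximal tubule cells from rat kidney, 1000 cells/well; Hill-equation fits of qHTS concentration-response data gave AC50.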

Experiment [6] can be described thus: Cellular Toxicity (caspase-3) Mesangial (AID 660).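 Further: cells exposed to compound for 16 h before the caspase read.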 Put shortly: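 Human renal glomerular mesangial cells (1000/well) were treated with compounds for 16 h at 37 °C in complete medium, then caspase 3/7 activity was read by Caspase-Glo luminescence. Data were normalized to DMSO and 100 uM tamoxifen; AC50 from Hill fits.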
Experiment [7] is described as follows: Cellular Toxicity (caspase-3) H-4-II-E (AID 663).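 Further: cells exposed to compound for 16 hr before readout; 0% = DMSO basal and 100% = 100 µM tamoxifen.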 Put shortly: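 Luminescence from caspase-cleaved aminoluciferin substrate, read 20 min after reagent addition, reports caspase 3/7 activation in rat H-4-II-E cells after 16 hr compound exposure. Normalized to DMSO (basal) and 100 uM tamoxifen (100%); AC50 from Hill fits.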
A short description of experiment [8]: Cellular Toxicity (caspase-3) NIH 3T3 (AID 666).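 Further: 0% = DMSO basal and 100% = 100 µM tamoxifen stimulation.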 Put shortly:
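Mouse NIH 3T3 fibroblasts (1000 cells/well) were treated with compound for 16 hr at 37°C in complete medium; caspase-3/7 activity was read by Caspase-Glo luminescence. Normalized to DMSO and 100 uM tamoxifen; AC50 from Hill fits.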

Experiment [9] is described as follows: Cellular Toxicity (caspase-3) Renal Proximal Tubule (AID 667).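 Further: cells exposed to compound for 16 hours at 37 °C before detection; 0% = DMSO basal and 100% = 10 µM staurosporine.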 Particulars: renal proximal tubule cells; at 91.7 µM (top of the series), primary cells freshly taken from rat, solvent-only wells 0%, staurosporine 100% unless noted. Put shortly:
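Caspase 3/7 activation measured by luminescent aminoluciferin release in primary rat proximal tubule cells after 16 hr compound exposure at 37 °C. AC50 from Hill-fitted concentration-response, scaled between DMSO and 10 uM staurosporine.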

Experiment [10] is described as follows: MultiTox-Fluor Cytotoxicity Assay - LYMP1-002 - Live Cells (AID 955). Further: on the % scale 0 is the no-effect control and ±100 the full control effect. Summed up: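 Human lymphoblastoid LYMP1-002 cells, 2500/well in complete medium, rested 5 hr at 37 C, then exposed to compounds for 16 hr at 37 C. Live-cell protease cleavage of GF-AFC read by fluorescence (Ex/Em 405/510) after 60 min at room temperature; AC50 from Hill fits.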
Experiment [11] is described as follows: Cell Viability - LYMP2-025 (AID 976).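 Further: cells exposed to compound for 24 h at 37 °C; plate controls were DMSO only for no effect and tetraoctylammonium bromide control for full effect.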 Summed up:
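Human lymphoblastoid LYMP2-025 cells (2500/well) were pre-incubated 5 hr at 37 C, then treated with compounds for 24 hr at 37 C in complete medium. Viability was read as intracellular ATP by CellTiter-Glo luminescence; AC50 from Hill fits.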

For experiment [12], the target named is Estrogen receptor (Homo sapiens) (UniProt P03372). The experiment is described as follows: qHTS assay for small molecule antagonists of estrogen receptor alpha signaling (AID 588513; active means well fitted curve in the direction sought with a large enough effect in the signal ratio, with a control signal flat, not every such curve was filed as active; the % refers to the signal ratio; further: on the % scale 0 is the no-effect control and ±100 the full control effect). Summed up: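 Antagonist mode: inhibition of 0.5 nM 17-beta-estradiol-driven beta-lactamase reporter in HEK 293 ER-alpha-UAS-bla cells, 18 h at 37C, CCF4 readout after 2 h at RT. Normalised to estradiol and DMSO; titration fitted to Hill.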
Sequence of Estrogen receptor (Homo sapiens) (P03372 whole entry, looked up): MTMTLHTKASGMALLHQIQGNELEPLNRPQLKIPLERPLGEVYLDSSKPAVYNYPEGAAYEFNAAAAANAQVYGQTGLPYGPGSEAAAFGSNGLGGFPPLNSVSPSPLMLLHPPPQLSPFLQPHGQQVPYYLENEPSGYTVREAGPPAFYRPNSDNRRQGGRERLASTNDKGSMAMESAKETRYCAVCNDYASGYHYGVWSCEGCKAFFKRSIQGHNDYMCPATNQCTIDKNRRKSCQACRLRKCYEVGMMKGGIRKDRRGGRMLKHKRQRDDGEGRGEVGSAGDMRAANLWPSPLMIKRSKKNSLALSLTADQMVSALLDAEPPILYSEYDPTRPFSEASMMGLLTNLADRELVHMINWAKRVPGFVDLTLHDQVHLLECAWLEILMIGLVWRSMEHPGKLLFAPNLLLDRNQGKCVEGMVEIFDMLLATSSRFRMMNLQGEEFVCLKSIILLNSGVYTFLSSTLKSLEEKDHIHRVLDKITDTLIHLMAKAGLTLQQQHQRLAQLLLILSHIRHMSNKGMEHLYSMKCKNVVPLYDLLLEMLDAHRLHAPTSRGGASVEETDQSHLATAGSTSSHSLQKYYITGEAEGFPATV

Experiment [13] deals with Glucocorticoid receptor (Homo sapiens) (UniProt P04150). The experiment is described as follows: qHTS assay for small molecule agonists of glucocorticoid receptor signaling (AID 588532; active means well fitted curve in the direction sought with a large enough effect in the signal ratio, with a control signal flat; the % refers to the signal ratio;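 further: 100% = dexamethasone at 0.1 µM and 0% = DMSO only wells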). The note with it: HeLa MMTV-bla, beta-lactamase ratio, agonist, 18 h; hits give high values; percent of dexamethasone control, DMSO zero. Summed up:
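Stimulation of a glucocorticoid response element-driven beta-lactamase gene was measured in HeLa cells. Responses were scaled between DMSO basal and 0.1 uM dexamethasone, then fitted for half-maximal stimulation.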

Experiment [14] can be described thus: qHTS assay for small molecule activators of the p53 signaling pathway (AID 651743; active means well fitted activation curve with a large enough effect in the signal ratio, not every such curve was filed as active; the % refers to the signal ratio; further: % of control where 0% means no effect). Particulars: HCT-116 p53RE-bla, beta-lactamase FRET ratio, 16 h; activation: hits give high values. Put shortly:
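p53RE-bla HCT-116 cells with a stably integrated beta-lactamase reporter under p53 response elements were plated, rested 5 hours at 37 C/5% CO2, then exposed to compounds in DMSO for 16 hours at 37 C. LiveBLAzer B/G FRET substrate was read after 2 hours at room temperature.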

The nature of experiment [15]: qHTS assay for cell viability of the p53RE-bla HCT-116 cell line (AID 743292). Further: on the % scale 0 is the no-effect control and ±100 the full control effect; nearly all actives have a fitted effect of over 55% in size. Summed up: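 After plating at 4,000 cells per well and a 5 h rest at 37 C, HCT-116 cells carrying p53RE-bla received test chemicals in DMSO. Sixteen hours later at 37 C, CellTiter-Glo was added and luminescence recorded following 30 min at room temperature.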
A short description of experiment [16]: Cellular Toxicity (caspase-3) SHSY5Y (AID 657). Put shortly: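 Luminescent Caspase-Glo 3/7 read-out, 1 hr room temperature, follows 16 hours of compound treatment of SH-SY5Y cells at 37 °C. Normalization: DMSO basal, 10 uM staurosporine as 100%; AC50 values from Hill-equation concentration-response fits.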
Experiment [17] is described as follows: Cellular Toxicity (caspase-3) SK-N-SH (AID 661).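 Further: 0% = DMSO basal and 100% = 10 µM staurosporine.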 Summed up:
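SK-N-SH human neuroblastoma cells (1500/well) were treated with compounds for 16 hr at 37 °C in complete medium; caspase 3/7 activity was read by Caspase-Glo luminescence. AC50 came from Hill fits of data normalized to DMSO and 10 uM staurosporine.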

In experiment [18] the target is Peroxisome proliferator-activated receptor delta (Homo sapiens) (UniProt Q03181). The experiment is described as follows: qHTS assay for small molecule agonists of peroxisome proliferator-activated receptor delta signaling (AID 588534; calls by dose curve;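 further: 0% = DMSO basal wells and 100% = positive control agonist at 10 µM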). Put shortly: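 Cell-based beta-lactamase reporter assay run in agonist mode: cells seeded and incubated 5 hrs at 37 C, compounds added and incubated 18 hrs at 37 C. CCF4 dye fluorescence read after 2 hrs at RT; EC50 and efficacy from Hill fits.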
Sequence of Peroxisome proliferator-activated receptor delta (Homo sapiens) (Q03181 whole entry, looked up): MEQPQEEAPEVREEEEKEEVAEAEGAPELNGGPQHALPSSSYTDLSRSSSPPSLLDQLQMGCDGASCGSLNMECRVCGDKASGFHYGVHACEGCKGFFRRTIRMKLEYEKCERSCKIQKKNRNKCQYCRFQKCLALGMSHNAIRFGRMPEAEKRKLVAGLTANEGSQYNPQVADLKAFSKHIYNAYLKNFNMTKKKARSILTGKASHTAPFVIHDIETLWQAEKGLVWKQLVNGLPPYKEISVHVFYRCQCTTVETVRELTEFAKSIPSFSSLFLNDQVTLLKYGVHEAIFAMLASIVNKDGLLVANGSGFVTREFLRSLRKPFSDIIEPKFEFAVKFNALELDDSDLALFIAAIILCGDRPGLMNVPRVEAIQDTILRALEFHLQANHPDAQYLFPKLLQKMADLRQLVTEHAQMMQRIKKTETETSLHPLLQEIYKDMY

The target of experiment [19] is Peroxisome proliferator-activated receptor alpha (Homo sapiens) (UniProt Q07869). The experiment is described as follows: qHTS assay for small molecule agonists of the peroxisome proliferator-activated receptor alpha (PPARalpha) signaling pathway (AID 651778). Further: % of control where 0% means no effect. Particulars: PathHunter PPARalpha complementation, chemiluminescence, 6 h; hits give high values. Summed up: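 Cells plated at 2,000/well and held overnight at 37 C, 5% CO2, then compound added by pin tool for 6 hr; after PathHunter detection reagent and 60 min at room temperature, chemiluminescence from enzyme complementation was read.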
Sequence of Peroxisome proliferator-activated receptor alpha (Homo sapiens) (Q07869 whole entry, looked up): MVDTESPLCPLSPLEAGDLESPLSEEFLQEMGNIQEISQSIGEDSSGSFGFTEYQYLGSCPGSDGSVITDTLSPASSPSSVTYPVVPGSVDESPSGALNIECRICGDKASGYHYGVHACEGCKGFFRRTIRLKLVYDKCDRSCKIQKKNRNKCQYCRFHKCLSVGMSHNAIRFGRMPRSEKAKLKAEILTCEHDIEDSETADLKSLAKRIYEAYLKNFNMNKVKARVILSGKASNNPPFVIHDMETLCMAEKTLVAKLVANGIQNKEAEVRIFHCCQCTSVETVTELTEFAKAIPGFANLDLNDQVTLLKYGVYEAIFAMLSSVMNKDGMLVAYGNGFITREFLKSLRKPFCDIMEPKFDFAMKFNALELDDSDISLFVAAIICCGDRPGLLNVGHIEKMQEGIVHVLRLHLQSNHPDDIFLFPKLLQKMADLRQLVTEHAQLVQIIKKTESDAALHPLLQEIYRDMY

The target in experiment [20] is Cytochrome P450 2C9 (Homo sapiens) (UniProt P11712). The experiment is described as follows: qHTS Assay for Inhibitors and Substrates of Cytochrome P450 2C9 (AID 883). Further: nearly all actives have a fitted effect of over 60% in size. Further: potency means the concentration at half of the fitted maximal effect. Summed up:
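CYP2C9 deoxyluciferin hydroxylation, 37C, 60 min with NADPH regeneration; 10nM enzyme, 100uM Luciferin-H (KM). Glo detection reagent stopped reaction; luminescence normalized to sulphaphenazole (57uM) full inhibition.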

Sequence of Cytochrome P450 2C9 (Homo sapiens) (P11712 whole entry, looked up): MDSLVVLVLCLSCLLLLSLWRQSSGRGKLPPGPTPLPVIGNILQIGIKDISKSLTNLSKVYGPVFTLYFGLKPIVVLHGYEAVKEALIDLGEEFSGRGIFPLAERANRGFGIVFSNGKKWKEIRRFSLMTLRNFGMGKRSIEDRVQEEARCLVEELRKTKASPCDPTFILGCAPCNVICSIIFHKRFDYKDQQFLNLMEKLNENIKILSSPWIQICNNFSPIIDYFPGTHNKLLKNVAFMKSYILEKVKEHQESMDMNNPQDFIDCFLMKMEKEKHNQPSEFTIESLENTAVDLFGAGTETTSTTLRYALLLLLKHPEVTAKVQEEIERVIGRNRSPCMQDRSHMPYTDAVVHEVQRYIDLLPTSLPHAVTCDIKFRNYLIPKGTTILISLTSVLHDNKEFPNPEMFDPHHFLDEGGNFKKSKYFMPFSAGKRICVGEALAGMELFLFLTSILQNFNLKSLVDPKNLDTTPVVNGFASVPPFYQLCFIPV
Sequence of Glucocorticoid receptor (Homo sapiens) (P04150 whole entry, looked up): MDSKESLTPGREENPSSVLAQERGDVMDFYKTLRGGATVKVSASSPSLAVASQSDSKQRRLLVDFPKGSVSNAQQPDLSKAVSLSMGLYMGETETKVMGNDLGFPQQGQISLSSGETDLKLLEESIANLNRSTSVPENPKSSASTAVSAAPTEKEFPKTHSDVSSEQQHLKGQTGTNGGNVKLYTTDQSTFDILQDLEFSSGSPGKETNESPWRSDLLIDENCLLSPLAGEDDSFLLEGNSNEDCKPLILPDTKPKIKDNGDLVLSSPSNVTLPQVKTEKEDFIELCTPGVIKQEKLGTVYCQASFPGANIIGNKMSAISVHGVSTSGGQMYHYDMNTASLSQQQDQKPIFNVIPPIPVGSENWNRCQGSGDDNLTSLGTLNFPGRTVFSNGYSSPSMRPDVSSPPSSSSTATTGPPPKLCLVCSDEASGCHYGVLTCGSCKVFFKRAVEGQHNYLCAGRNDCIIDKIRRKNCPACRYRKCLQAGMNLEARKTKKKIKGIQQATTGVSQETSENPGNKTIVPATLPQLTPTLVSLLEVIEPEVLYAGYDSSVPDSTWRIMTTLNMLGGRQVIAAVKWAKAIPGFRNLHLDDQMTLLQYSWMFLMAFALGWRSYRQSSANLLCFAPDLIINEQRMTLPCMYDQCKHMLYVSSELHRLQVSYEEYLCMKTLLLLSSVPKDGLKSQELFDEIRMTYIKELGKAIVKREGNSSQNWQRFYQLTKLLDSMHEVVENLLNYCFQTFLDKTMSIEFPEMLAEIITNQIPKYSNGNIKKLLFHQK

As for `COc1ccc(OC)c([C@H](O)[C@H](C)N)c1`, the molecule was classed as inactive in experiment [1].
Regarding `O=S1OCC2C(CO1)C1(Cl)C(Cl)=C(Cl)C2(Cl)C1(Cl)Cl` (stereo not drawn), the Potency in experiment [2] and in experiment [3] was > 92 µM throughout. Moreover, the activity change, negative = cytotoxicity in experiment [4] is -20.5%; in experiment [5] it was -22.1% [at 91.7 µM]. Also, the call in experiment [6], in experiment [7], in experiment [8] and in experiment [10] was inactive. In addition, the caspase-3 activation in experiment [9] is 8.37% [at 91.7 µM]. The Potency result in experiment [11], in experiment [12] and in [15] was “inactive” throughout. The activation is 7.98% in experiment [13] and -4.01% in experiment [14].
As for `CC[C@@]1(c2ccc(N)cc2)CCC(=O)NC1=O`, the molecule was classed as inactive in [1].
Still for that read-out and setting: for `C[C@H](NC(C)(C)C)C(=O)c1cccc(Cl)c1` the value was “inactive”.
Turning to `ClC1=C(Cl)C2(Cl)C3C(Cl)C=CC3C1(Cl)C2(Cl)Cl` (stereo not drawn), the Potency in experiment [2] and in experiment [3] was > 92 µM each time. Further, the activity change, negative = cytotoxicity in experiment [5] is -2.85%. For the same molecule, the outcome in experiment [16], in experiment [6], in experiment [17], in [7], in experiment [8] and in experiment [10] was inactive. In [18], the result was inactive. The caspase-3 activation in experiment [9] is 2.29%. For the same molecule, the Potency entry in experiment [11], in [12] and in [15] was “inactive” each time. For the same molecule, the activation in [13] was 0.68%; in [14], 1.8%. Also, the max response in experiment [19] was 4.41%.
On to `ClC(Cl)=C(c1ccc(Cl)cc1)c1ccc(Cl)cc1`, for which the Potency in [2] and in experiment [3] was > 92 µM each time. Also, the activity change, negative = cytotoxicity in experiment [4] is 7.39% and -2.45%; in [5] it was -4.32% [at 91.7 µM] and -7.69% [at 91.7 µM]. Also, the molecule was called inactive in experiment [16], in experiment [6], in [17], in experiment [7], in experiment [8] and in experiment [10]. The outcome in experiment [18] was inactive. For the same molecule, in experiment [9], the caspase-3 activation was -10.4% [at 91.7 µM] and -6.37% [at 91.7 µM]. Further, the Potency entry in experiment [11], in experiment [12] and in experiment [15] was “inactive” each time. The activation in experiment [13] is 4.56% and 6.94% and 2.36%; in experiment [14] it was -3.15% and -5.84% and 6.09%. The max response in experiment [19] was 21.8% and 11.7% and 4.05%.
On to `CCOCN(C(=O)CCl)c1c(C)cccc1CC`, for which the activity change, negative = cytotoxicity is -155% (active) in [4] and -103% (active) in experiment [5]. Moreover, the outcome in experiment [16], in experiment [6], in [17], in experiment [7], in [8] and in [10] was inactive. The caspase-3 activation in experiment [9] is 0.858%. Besides, the activation in experiment [13] is 5.28% and 1.08%; in [14] it was -6.37% and -3.12%. Further, in [19], the max response was -0.344% and -1.51%. In addition, the Potency entry in experiment [15] is “inactive”.
For the molecule `C[N+]1(C)[C@@H]2CC[C@H]1CC(OC(=O)[C@@H](CO)c1ccccc1)C2` (stereo partly drawn), the outcome in experiment [1] was inactive.
Take `CN1CC[C@]2(C)c3cc(O)ccc3N(C)[C@@H]12`: the Potency in experiment [20] was 25.1 µM (active).
Turning to `COc1ccc(C[C@H]2c3cc(OC)c(OC)cc3CCN2C)cc1OC`, the Potency result in [20] is “inactive”.
Same read-out and setting: for `CN1Cc2c(ccc3c2OCO3)[C@@H]2[C@@H](O)Cc3cc4c(cc3[C@@H]21)OCO4` the value was “inactive”; for `CC(C)[C@@]1(NC(=O)[C@@H]2C[C@H]3c4cccc5[nH]cc(c45)C[C@@H]3N(C)C2)O[C@]2(O)[C@H]3CCCN3C(=O)[C@H](Cc3ccccc3)N2C1=O`, 2.51 µM (active).
Regarding `C[C@]12CC[C@H](O)C[C@@H]1CC[C@H]1[C@H]2CC[C@]2(C)C(=O)CC[C@@H]12`, in experiment [1], the call was inactive.
As to `CNC(=O)N(C)c1nnc(C(C)(C)C)s1`, the Potency result in [12] and in experiment [15] was “inactive” each time. Also, in experiment [18], the call was inactive. Further, the activation in experiment [14] was -3.47%. For the same molecule, in experiment [19], the max response is -3.93%.
In the case of `CC(C)N(CC[C@@](C(N)=O)(c1ccccc1)c1ccccn1)C(C)C`, the result in [1] was inactive.
Regarding `NC[C@H](O)c1ccc(O)cc1`, the call in experiment [1] was inactive.
